Most compounds without a hit are left out; they make up all but 2.4% or so of the library.
Cruzain inh noDet – cruzain (T. cruzi) inhibition without detergent; P25779; purified cruzain, Z-FR-AMC fluorescence, no detergent; Potency, µM, hits mostly inhibitors; 200,000 compounds, 2.3% hits; further: nearly all actives have a fitted effect of over 40% in size
Target sequence (P25779 123-467 limits assumed): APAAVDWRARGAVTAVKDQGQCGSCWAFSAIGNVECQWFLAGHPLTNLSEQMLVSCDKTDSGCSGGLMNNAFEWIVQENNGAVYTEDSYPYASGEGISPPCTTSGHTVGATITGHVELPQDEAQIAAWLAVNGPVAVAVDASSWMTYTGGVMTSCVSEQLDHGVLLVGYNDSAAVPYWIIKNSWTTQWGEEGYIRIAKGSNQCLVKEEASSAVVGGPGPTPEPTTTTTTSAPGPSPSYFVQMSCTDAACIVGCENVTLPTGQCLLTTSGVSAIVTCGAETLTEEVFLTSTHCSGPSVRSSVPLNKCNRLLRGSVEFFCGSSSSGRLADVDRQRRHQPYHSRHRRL
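Detergent-free condition (0.00005% Triton X-100) in acetate buffer pH 5.5 with DTT. 1.5 nM enzyme and compound were pre-mixed 15 min, then 2 uM Z-FR-AMC substrate added; reaction progress from fluorescence change between first and third reads (60 s).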
Cruzain inh Det – cruzain (T. cruzi) inhibition with detergent; P25779; purified cruzain, Z-FR-AMC fluorescence, 0.01% Triton; Potency, µM, usual class: inhibitors; 200,000 compounds, 0.43% hits; further: nearly all actives have a fitted effect of over 40% in size
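Steps: dispense cruzain (1.5 nM final) in acetate buffer pH 5.5 with DTT and 0.01% Triton X-100; pin-transfer compounds; incubate 15 min RT; add Z-FR-AMC (2 uM final); read fluorescence every 30 s, using the 60 s intensity change.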
Numbers stand for hits; . = inactive; ? = inconclusive. The call rests on the fitted dose curve; in most records, active means well fitted curve in the direction sought with a large enough effect; inconclusive means small, poorly fitted or top-dose-only effect, or another doubt; inactive means no such curve, though single readings can be large; an effect the other way counts as inactive or inconclusive.

SMILES | Cruzain inh noDet | Cruzain inh Det
CCOC(=O)c1ccccc1NC(=O)CN1CCCN(Cc2cccc(Cl)c2)S1(=O)=O | . | .
COc1ccc(Nc2ncnc3sc(-c4ccccc4)cc23)cc1 | 31.6µM | .
CNC(=S)N/N=C/c1cn(Cc2ccc(F)cc2)c2ccccc12 | ? | .
COc1cc(OC)cc(C(=O)Nc2ccc3oc(-c4cccc5c(Br)cccc45)nc3c2)c1 | . | .
C/C(=C\C(=O)c1ccc(F)cc1)Nc1ccc(N2CCOCC2)cc1 | . | .
Cc1cc([N+](=O)[O-])cc(C)c1OCC(=O)N/N=C/c1ccc(OC(=O)c2ccccc2)cc1 | 12.6µM | .
COc1ccc(NC(=O)C2(c3ccc(NC(=O)c4ccc(C)cc4)cc3)CCCC2)cc1 | 6.31µM | .
N#Cc1c(Cl)nc(Cl)c2c1CCN(Cc1ccccc1)C2 | . | .
O=C(c1cccc(N2C(=O)C3CC=CCC3C2=O)c1)N1CCCCCC1 (stereo not given) | . | .
Cc1cccc(C)c1NC(=O)COc1cccc(/C=N/NC(=O)C(=O)NCc2ccccc2)c1 | 25µM | .
N#Cc1c(NC(=O)COC(=O)c2ccc(F)cc2)sc2c1CCC2 | ? | .
CCOC(=O)C1C(C(=O)OC)=C(c2ccc(F)cc2)c2ccc(OC)cc2N1S(=O)(=O)C(F)(F)F (stereo not given) | ? | .
CCc1ccc(S(=O)(=O)NCCc2csc3nc(-c4ccccc4)nn23)s1 | ? | .
C=CCNc1sc(C(=O)c2ccccc2)c(N)c1-c1nc2ccccc2s1 | 7.9µM | .
COc1cc(NC(=O)C2CCN(c3cnc4ccccc4n3)CC2)cc(OC)c1OC | . | .
CC(C)c1ccc(OC(=O)c2cc(-c3ccccc3)on2)cc1 | . | .
Cc1cc(C)n2nc(CNC(=O)c3c(F)cccc3F)nc2n1 | . | .
CNC(=O)c1cc2c(=O)n3cc(C)ccc3nc2n(C(C)C)c1=N | ? | 28.2µM
CCc1ccc(NC(=O)C2CCN(S(=O)(=O)c3ccc4[nH]c5c(c4c3)CCCCC5)CC2)cc1 | 10µM | .
CC(=O)c1ccc(NC(=O)C2CCN(S(=O)(=O)c3ccc4[nH]c5c(c4c3)CCCCC5)CC2)cc1 | . | .
COc1cccc(OCCn2cc(/C=N/NC(=O)c3ccncc3)c3ccccc32)c1 | ? | .
O=C(Nc1ccc(Cl)c(-c2nc3cc(Cl)ccc3o2)c1)c1cc2ccccc2o1 | ? | .
C[C@@H](N)/C(N)=N/O | . | .
O=C(CCN1CCc2ccccc2CC1)c1ccc2c(c1)OCCO2 | 16µM | ?
COc1ccc(-c2csc(NC(=O)c3cc(-c4cccs4)nc4ccccc34)n2)c(OC)c1 | 5.01µM | .
SMILES | Cruzain inh noDet | Cruzain inh Det
O=C(NNC(=S)NC(=O)c1cccs1)c1ccc(NC(=O)c2ccccc2)cc1 | 20µM | .
CC1=CSC2=NC(=O)/C(=C\c3cccn3-c3ccc([N+](=O)[O-])cc3)C(=N)N12 | ? | .
Cc1cc(C)c(NC(=O)CSc2nc3nc(C)cc(C)n3n2)c(C)c1 | . | .
O=[N+]([O-])c1ccc(/C=C/c2ccc3cccc([N+](=O)[O-])c3n2)cc1 | 13µM | .
CCN(CC)C(=O)CSc1nc2ccccc2c(=O)n1-c1cccc(OC)c1 | . | .
N=c1c(C(=O)NCC2CCCO2)cc2c(=O)n3ccccc3nc2n1Cc1cccnc1 (stereo not given) | ? | 28.2µM
CN(C)CCCNc1c2c(nc3ccc(Cl)cc13)CCCC2 | . | .
CN(C)S(=O)(=O)c1ccc2c(c1)c(=O)c(C(=O)N1CCN(c3cccc(Cl)c3)CC1)cn2C | ? | .
CCc1ccc(NC(=O)c2cc(-c3ccc(OC)cc3)on2)cc1 | 13µM | .
Cc1ccc(NC(=O)Cn2c(/C=C/c3ccccc3)nc3ccccc32)cc1C | 16µM | .
COc1ccc(S(=O)(=O)N2CCN(c3c(C)cccc3C)CC2)cc1OC | . | .
COc1ccccc1Nc1nn2c(=O)c3ccc(C(=O)NCc4ccc(F)cc4)cc3nc2s1 | . | .
O=C(Cn1cnc2c(cnn2-c2ccc(F)cc2)c1=O)NCC1CCCO1 (stereo not given) | . | .
O=C(CCNC(=O)c1ccccc1)Oc1ccc([N+](=O)[O-])cc1 | 25µM | .
COc1ccc(/C=C(\C#N)c2nc3ccc(C)cc3[nH]2)cc1Oc1ccc(C(F)(F)F)cc1[N+](=O)[O-] | 5µM | .
CN(C)c1ccc(/C=N/N=C2/NC(=O)/C(=C/c3ccc([N+](=O)[O-])cc3)S2)cc1 | 6.3µM | .
O=C(NCCc1csc(-c2cccc(F)c2)n1)c1ccccc1C(F)(F)F | . | .
Cc1cc(C(=O)Nc2sc3c(c2C#N)CCC(C)C3)cs1 (stereo not given) | ? | .
Cc1ccc(CNC(=O)c2cc3c(s2)-c2ccc(Cl)cc2SC3)cc1 | 13µM | .
COC(=O)c1c(-c2ccc(Cl)cc2)noc1N1CCN(c2ccc(OC)cc2)CC1 | . | .
CCC1CN(C(=O)C2CCN(S(=O)(=O)c3c(C)noc3/C=C/c3ccccc3F)CC2)c2cc(C)ccc2O1 (stereo not given) | ? | .
Cc1ccc(S(=O)(=O)N2CCN(Cc3noc(CCC(=O)N4CCCCC4)n3)CC2)c(C)c1 | ? | .
Cc1ccc(CNC(=O)c2c(Nc3ccccc3C)sc(C(=O)c3ccc(F)cc3)c2N)cc1 | ? | .
Cc1ccc(Cn2ccc(NC(=O)c3cc(-c4ccc(Cl)cc4)on3)n2)cc1 | . | .
Cc1ccc2nc3c(cc(C(=O)NC4CCCC4)c(=N)n3C(C)C)c(=O)n2c1 | . | .
SMILES | Cruzain inh noDet | Cruzain inh Det
COc1ncnc2sc(-c3ccccc3)cc12 | . | .
COCC(=O)Nc1nnc(-c2cccs2)s1 | . | .
COc1ccc2c(c1)C(=O)[C@@H](OC(=O)NC1CCCC1)[C@H](c1ccc(OC)c(Br)c1)O2 | . | .
Cc1ccc(NC2CC(=O)N(c3ccc(N4CCCCC4)cc3)C2=O)cc1 (stereo not given) | 7.9µM | .
CCOc1ccc(NC(=O)N2CCOc3ccccc32)cc1 | . | .
CCCSc1ncc(Cl)c(C(=O)N2CCN(c3ccc(OC)cc3)CC2)n1 | . | .
CCOC(=O)c1c(C)[nH]c(C(=O)CSc2ccc(Cl)cc2)c1C | ? | .
O=C(Nc1ccc2c(c1)CCC2)c1cc(S(=O)(=O)Nc2ccc(F)cc2)c(Cl)cc1Cl | 20µM | .
COc1ccc(/C=C(\C#N)C(=O)OCC(=O)Nc2c(C)cccc2C)cc1 | ? | .
O=c1cc(/N=C/c2coc3c(ccc4ccccc43)c2=O)[nH]c(=S)[nH]1 | 7.94µM | .
CC(C)NC(=O)C1CCC(Cn2c(=O)c3sccc3n(CC(=O)N3CCCC3)c2=O)CC1 (stereo not given) | . | .
Cc1cc(C)n2nc(CNS(=O)(=O)c3ccccc3)nc2n1 | . | .
CC(C)[C@@H](C(=O)O)N1C(=O)c2ccccc2C1=O | . | .
COc1ccc(-c2nn(CC(=O)Nc3ccc(Cl)c(Cl)c3)c(=O)c3ccccc23)cc1 | 7.94µM | .
Cc1ccc2nc(NC(=O)C3CCN(S(=O)(=O)c4cccc5nsnc45)CC3)sc2c1 | ? | .
O=C(COC(=O)c1cc([N+](=O)[O-])ccc1NCc1ccccc1)NC1CCCc2ccccc21 (stereo not given) | 25µM | .
Cc1cc(C)c2c(CC(=O)N(Cc3ccc(Cl)cc3)Cc3ccco3)coc2c1 | ? | .
Cc1cc(/C=C2\C(=N)N3C(SCc4ccccc4)=NSC3=NC2=O)c(C)n1Cc1ccccc1 | 3.2µM | .
Cc1[nH]n(-c2ncc(-c3ccc(Cl)cc3)s2)c(=O)c1C(c1ccc(Cl)cc1)C(C#N)C#N (stereo not given) | 3.16µM | ?
Cc1ccc(Nc2c(-c3ccc(N4CCOCC4)cc3)nc3cccc(C)n23)cc1 | . | .
